In all, about 360,000 compounds went through this assay and about 17,000 (4.7%) were called active. Another 5% or so got no clear call; they are omitted. Only a selection was taken, and actives are over-represented in it overall. Values without a mark were called inactive. Cut-off read from the data, not from the text of the source: active = activity change below about -50%; inconclusive = mostly about -30% to -49%; inactive = weaker than that.
assay: qHTS for Inhibitors of Inflammasome Signaling: IL-1-beta AlphaLISA Primary Screen; details: THP-1 LPS/ATP IL-1B secretion, 16 h; at 57.5 µM, hits give low values
How it was run: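 Secreted IL-1B measured by AlphaLISA bead assay after 16 h compound exposure of THP-1 cells; compounds (final up to 57.5 uM) added 1 h before LPS (250 ng/mL) and ATP (1.25 mM) stimulation; lower signal means less secretion.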
% is set by controls: 0 for no effect and ±100 for the full control effect.

| Compound | activity change |
| --- | --- |
| CC(=O)NCCC(=O)Nc1nc(-c2ccc3c(c2)OCCO3)cs1 | 15.5% |
| N#Cc1nc(COc2ccc(-c3ccccc3)cc2)oc1NCc1cccnc1 | -79.6% (active) |
| Cc1cc(=O)c2ccc(NC(=O)c3ccccc3)cc2[nH]1 | -15.4% |
| CN(CCCNC(=O)CN1C(=O)CC(C)(C)S(=O)(=O)c2ccccc21)C1CCCCC1 | 0% |
| COc1ccc(CN2C(=O)C(CC(=O)NC3CCCCC3)CC(C(=O)N3CCOCC3)=C2C)cc1 (configuration not stated) | -7.47% |
| COc1ccccc1C(=O)Nc1ccccc1C(=O)Nc1ccccc1 | -4.71% |
| Cc1ccc(OCC(=O)Nc2ccc(N3CCN(C(=O)c4ccco4)CC3)cc2)c(C)c1 | -61.6% (active) |
| CN1CCN(C(=O)c2ccc(-c3cc4nc(NCc5cccnc5)n(C)c(=O)c4s3)cc2)CC1 | -15.2% |
| CCNC(=O)C1(C)CCCN1C(=O)c1ccc(N(C)C)cc1 (configuration not stated) | 15.5% |
| CCOC(=O)C1(CCOC)CCN(Cc2cc3ccccc3s2)CC1 | -8.97% |
| CCCCN1C[C@H](c2ccc(Br)cc2)[C@@H](CC(=O)Nc2ccc(Br)cc2)C1=O | -5.58% |
| CCNC(=O)N(CC)C[C@H]1N[C@@](CC)(C(=O)OC)[C@H]2C(=O)N(Cc3ccccc3)C(=O)[C@@H]12 | 36% |
| Nc1ncnc2c1ncn2[C@@H]1O[C@H](CNC(=O)[C@H](N)Cc2cccnc2)[C@@H](O)[C@H]1O | -4.6% |
| OCc1ccc(OCCCOc2cccc3cccnc23)cc1 | -1.1% |
| CC(=O)Oc1ccc(Cn2c(C)c(C(=O)NCc3ccc(C#N)cc3)sc2=O)cc1 | 8.83% |
| CCc1ccc(NC(=O)CN2CCC(C(=O)c3ccc(OC)cc3)CC2)cc1 | -20.7% |
| Clc1ccc(C[n+]2cc(-c3ccc(Cl)cc3)n3c2CCC3)cc1 | -53.1% (active) |
| CCc1ccc([C@@H]2CC(=O)[C@@H]3CN(S(=O)(=O)c4ccc(C)cc4)[C@H](c4ccc(Cl)cc4)C[C@@H]3N2S(=O)(=O)c2ccc(C)cc2)cc1 | 9.82% |
| Cc1ccc(O)c(CNc2nc3ccccc3n2C)c1 | -11.8% |

| Compound | activity change |
| --- | --- |
| Cc1ccnc(NC(=O)c2ccc(Cl)c([N+](=O)[O-])c2)c1 | -78.4% (active) |
| O=C(CN1CCN(c2ccc(O)cc2)CC1)Nc1ccc(-c2ccccc2)cc1 | 12.4% |
| COc1ccccc1OCCC(=O)OCC(=O)NCc1ccccc1 | 18% |
| C/C(=N\NC(=S)NCc1ccccc1)c1ccc(Cl)cc1 | 0% |
| CC(C)(C)CC(=O)Nc1nnc(SCC(=O)NCc2cccs2)s1 | -5.2% |
| CCOC(=O)c1cc2cc3ccccc3cc2oc1=O | -12.5% |
| CCOCCCNC(=O)C(NC(=O)Cc1c[nH]c2ccccc12)c1ccc(OC)cc1 (configuration not stated) | 10.6% |
| CCOC(=O)C1=C(CSc2nnnn2C)N(C)C(=O)NC1c1ccccc1 (configuration not stated) | 25.6% |
| CCC(CO)Oc1cc(NC(=O)c2cccc3ccccc23)c2ncn(C(C)C)c2c1 (configuration not stated) | -67.6% (active) |
| COc1cc2ccc(C(C)=O)c(O)c2cc1OC | -10.2% |
| Cc1nc2ccc(C(=O)N(C)CC3CCCN(CCc4ccc(Cl)cc4)C3)cc2[nH]1 (configuration not stated) | 8.01% |
| O=C(/C=C\c1ccc2c(c1)OCO2)NC1(C(=O)Nc2ccc3c(c2)OCCO3)CCCCC1 | -1.03% |
| O=C(c1ccc(OC2CCN(C/C=C/c3ccc(F)cc3)CC2)cc1)N1CCCCC1 | -63.7% (active) |
| O=[N+]([O-])c1ccc(CN2CC(N3CC=CC3)CS2(=O)=O)cc1 (configuration not stated) | -24.5% |
| Nc1ncnc2c1ncn2[C@@H]1O[C@H](C(=O)NCC(F)(F)F)[C@@H](O)[C@H]1O | -18.1% |
| O=C(COC(=O)c1ccc(O)cc1O)NC(=O)c1ccccc1 | 13.5% |
| O=C1COc2ccc(S(=O)(=O)Nc3ccc(OC(F)(F)F)cc3)cc2N1 | 6.28% |
| Cc1ccc(S(=O)(=O)N[C@H](CO)C(C)C)cc1 | -19.8% |
| Cc1ccn2c(-c3csc(Nc4ccc(C(=O)O)cc4)n3)c(C)nc2c1 | 30.5% |

| Compound | activity change |
| --- | --- |
| CN1CCN(C(=O)c2ccc(-c3ccc(Br)cc3)o2)CC1 | -71.3% (active) |
| CC(C)NC(=O)c1ccccc1S(=O)c1ccccc1C#N (configuration not stated) | -0.788% |
| O=C(NCc1ccccc1)C1c2ccccc2OCC(=O)N1C1CC1 (configuration not stated) | -1.49% |
| Cc1ccc(C)n1NC(=O)c1ccc([N+](=O)[O-])cc1 | -5.32% |
| Cc1ccc(OCC(=O)Nc2ccc(NC(=O)c3cccs3)cc2)c(C)c1 | -1.3% |
| Cc1ccc(-c2c(C)n([O-])c3c([n+]2=O)CCC3)cc1 | 12.3% |
| Cc1nc(SCc2ccc(F)cc2)c([N+](=O)[O-])[nH]1 | 15.4% |
| CN(C)CCNC(=O)c1cccc(-c2cnc3c(NC=O)cc(-c4cccc(C(F)(F)F)c4)cn23)c1 | -107% (active) |
| Cn1nccc1NC(=O)Nc1ccc(OC(F)(F)F)cc1 | 1.91% |
| O=Cc1cn(CCOc2ccc(F)cc2)c2ccccc12 | -5.47% |
| O=C(NCc1ccc(Cl)c(Cl)c1)c1cccnc1 | 3.6% |
| O=S(=O)(N1CCCCC1)N1CCNCC1 | 18.8% |
| COc1cc(S(=O)(=O)Nc2ncn[nH]2)ccc1Cl | 8.42% |
| O=C(COC(=O)Cn1cnc2ccccc2c1=O)NCC12CC3CC(CC(C3)C1)C2 | -52.9% (active) |
| CCc1nc2ccc(C(=O)Nc3ccc(OC)c(OC)c3)cn2c1N(C)C(=O)c1cccc(OC)c1 | -8.18% |
| Cc1cc(C)c(-c2c(O)c3ccccc3n(C)c2=O)c(C)c1 | 13% |
| CCCCCCCN=C(C)c1ccccc1O | 19.8% |
| CCCCc1c(-c2ccc(Br)cc2)ncn1CCc1ccccc1OC | -93.2% (active) |
| COc1ccc(C)cc1S(=O)(=O)N1CCN(S(=O)(=O)c2cc(C(=O)O)ccc2C)CC1 | 34.7% |
